For nine molecules, growth results are on record in PubChem BioAssay (NCI).

Each structure is given as a SMILES string. About 83,000 compounds went through this panel and 20% of them were active in at least one assay; those are over-represented in the sample as a whole.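 Growth was measured after 48 h exposure to one concentration of compound in 96-well plates. Values under 10 count as active.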 Unmarked numbers belong to inactive results. Calls of active or inactive are those of the source.

Among the test systems are SR leukemia; OVCAR-8 ovarian; OVCAR-5 ovarian; OVCAR-4 ovarian; SK-OV-3 ovarian; IGROV1 ovarian; OVCAR-3 ovarian; HS 578T breast; NCI/ADR-RES ovarian; T-47D breast; BT-549 breast; MDA-MB-435 melanoma; SW-620 colon; HCT-116 colon; HCC-2998 colon; KM12 colon; MCF7 breast; MDA-MB-468 breast; RPMI-8226 leukemia.
Experiment in all cases: NCI-60 one-dose screen, 48 h (100 = growth as untreated, 0 = no growth, -100 = all killed)
What all share (settings): 10 µM unless noted

In the case of `C=C1CC[C@@H]2[C@]3(C)COC(c4cn[nH]c4-c4ccc(Br)cc4)O[C@@H]3CC[C@@]2(C)[C@@H]1C/C=C1/C(=O)OCC1O` (some centres undefined), the growth with SR leukemia is 3.62% (active); with OVCAR-8 ovarian, -9.48% (active); with OVCAR-5 ovarian, -75.9% (active); in the assay on OVCAR-4 ovarian, 8.76% (active); in the assay on SK-OV-3 ovarian, -31.8% (active); in the assay with IGROV1 ovarian it was -44.9% (active). The growth is -78.9% (active) with OVCAR-3 ovarian; 19.1% in the assay on HS 578T breast; -40% (active) in the assay with NCI/ADR-RES ovarian; 12.2% in the assay with T-47D breast; -96.6% (active) in the assay on BT-549 breast; -64.4% (active) in the assay with MDA-MB-435 melanoma. The growth is -70.5% (active) in the assay on SW-620 colon, -93.5% (active) in the assay with HCT-116 colon, -98% (active) with HCC-2998 colon and -64.3% (active) in the assay with KM12 colon.
Regarding `Cn1cc(NC(=O)c2cc(NC(=O)c3ccc(/C=C/c4ccccc4)cc3)cn2C)cc1C(=O)NCCCN1CCOCC1`, the growth is -22.3% (active) in the assay on SR leukemia; 15.4% in the assay on OVCAR-8 ovarian; 93.9% in the assay with OVCAR-5 ovarian; 63% in the assay with OVCAR-4 ovarian; 98.4% with SK-OV-3 ovarian; 58.3% in the assay on IGROV1 ovarian. The growth in the assay with OVCAR-3 ovarian is 24.5%; with HS 578T breast, 64.6%; in the assay on NCI/ADR-RES ovarian it was 90.2%; in the assay with T-47D breast, 46.4%; in the assay with BT-549 breast, 71.7%; in the assay with MDA-MB-435 melanoma, -73.1% (active). Further, the growth with SW-620 colon is -34% (active); in the assay on MCF7 breast it was -84.8% (active); in the assay on HCT-116 colon, -90.1% (active); in the assay on HCC-2998 colon, -80.1% (active); in the assay on KM12 colon it was -45.8% (active); in the assay with MDA-MB-468 breast it was -61.3% (active).
In the case of `O=c1[nH]n(C(=S)N/N=C/c2ccccc2Cl)c(=O)c2ccccc12`, the growth in the assay with SR leukemia is -13.8% (active); in the assay with OVCAR-8 ovarian, 4.91% (active); in the assay with OVCAR-5 ovarian it was 9.48% (active); with OVCAR-4 ovarian, 33%; in the assay on SK-OV-3 ovarian, 23.4%; in the assay with IGROV1 ovarian, 7.53% (active). Besides, the growth in the assay with OVCAR-3 ovarian is 24%; in the assay with NCI/ADR-RES ovarian it was -9.23% (active); with T-47D breast, 12.2%; in the assay on BT-549 breast it was -57.5% (active); in the assay on MDA-MB-435 melanoma, 22.4%; in the assay with MCF7 breast it was 10.7%. The growth in the assay with HCT-116 colon was -83.4% (active); in the assay on HCC-2998 colon it was -36.5% (active); with KM12 colon, 8.85% (active); in the assay on MDA-MB-468 breast, -26.7% (active).
Consider `COc1cc(CNC(=O)/C=C/c2ccc3c(c2)OCO3)ccc1OCc1cn(-c2ccc([N+](=O)[O-])cc2)nn1`, for which the growth was 69.3% in the assay on SR leukemia; 74.2% in the assay with RPMI-8226 leukemia; 90.5% in the assay on OVCAR-8 ovarian; 75.7% in the assay on OVCAR-4 ovarian; 99.3% in the assay with SK-OV-3 ovarian; 107% in the assay with IGROV1 ovarian. Also, the growth is 108% with OVCAR-3 ovarian; 86.7% in the assay on NCI/ADR-RES ovarian; 65.5% in the assay on T-47D breast; 71.9% in the assay on BT-549 breast; 101% in the assay on MDA-MB-435 melanoma; 81.8% with MCF7 breast. The growth in the assay with HCT-116 colon was 85.3%; in the assay with HCC-2998 colon it was 104%; with KM12 colon it was 100%; with MDA-MB-468 breast, 72.4%.
`CCN1C(=O)/C(=N\N=C(/C)c2ccc3c(c2)Nc2ccccc2S3)c2cc(Cl)ccc21`: the growth in the assay with SR leukemia was 60.8%; with OVCAR-8 ovarian, 68.1%; in the assay with OVCAR-5 ovarian it was 83.7%; in the assay with OVCAR-4 ovarian, 41.6%; in the assay with SK-OV-3 ovarian it was 108%; in the assay with IGROV1 ovarian, 69.9%. In addition, the growth with OVCAR-3 ovarian was 55.6%; in the assay on HS 578T breast, 80%; with NCI/ADR-RES ovarian, 68.8%; in the assay with T-47D breast, 34.3%; in the assay on BT-549 breast, 48.8%; with MDA-MB-435 melanoma it was 29.6%. For the same molecule, the growth with SW-620 colon is 85.9%; in the assay on MCF7 breast it was 17.6%; in the assay on HCT-116 colon, 48.8%; in the assay on HCC-2998 colon it was 102%; in the assay on KM12 colon it was 47.3%; with MDA-MB-468 breast, 9.33% (active).
Regarding `COc1ccc(-c2ccnc(SCc3cc4cc(OC)ccc4[nH]c3=O)n2)cc1`, the growth was 4.47% (active) in the assay on SR leukemia; 33.3% with OVCAR-8 ovarian; 46.8% with OVCAR-5 ovarian; 43.3% with OVCAR-4 ovarian; 45.2% in the assay with SK-OV-3 ovarian; 33.3% with IGROV1 ovarian. Moreover, the growth was 18.3% in the assay with OVCAR-3 ovarian; 28.2% in the assay on HS 578T breast; -11.4% (active) in the assay on NCI/ADR-RES ovarian; 2.83% (active) with T-47D breast; -3.12% (active) in the assay with BT-549 breast; 1.18% (active) with MDA-MB-435 melanoma. The growth is 22.2% in the assay with SW-620 colon; 11% in the assay on HCT-116 colon; 35% with HCC-2998 colon; 24.2% in the assay with KM12 colon; -26.3% (active) with MDA-MB-468 breast.
For `CN(C)c1ccnc(NCCCSC(c2ccccc2)(c2ccccc2)c2ccccc2)c1`, the growth is -55.5% (active) in the assay on SR leukemia; 59.4% in the assay with OVCAR-8 ovarian; 84.5% in the assay with OVCAR-5 ovarian; 33.4% in the assay with OVCAR-4 ovarian; 63% with SK-OV-3 ovarian; 50.5% in the assay on IGROV1 ovarian. In addition, the growth with OVCAR-3 ovarian is 49.6%; in the assay on HS 578T breast, 59.9%; in the assay with NCI/ADR-RES ovarian, 40.4%; in the assay on T-47D breast, 28%; in the assay with BT-549 breast it was 48.9%; with MDA-MB-435 melanoma, 11.3%. Also, the growth is 8.86% (active) with SW-620 colon; -35.8% (active) in the assay with MCF7 breast; -82.3% (active) in the assay on HCT-116 colon; 12.2% with HCC-2998 colon; 46.7% in the assay on KM12 colon; -34.9% (active) with MDA-MB-468 breast.
For the molecule `CN(C)CCn1c2ccccc2c2nc3cc(C(F)(F)F)ccc3nc21`, the growth is 11.1% in the assay with SR leukemia; 35.7% in the assay with OVCAR-8 ovarian; 38.8% in the assay with OVCAR-5 ovarian; 54.3% in the assay with OVCAR-4 ovarian; 41.5% in the assay on SK-OV-3 ovarian; 22.4% in the assay with IGROV1 ovarian. For the same molecule, the growth with OVCAR-3 ovarian is 69.2%; in the assay with HS 578T breast, 65.8%; in the assay on NCI/ADR-RES ovarian, 30.2%; in the assay with T-47D breast, 59.4%; with BT-549 breast, 62.2%; in the assay with MDA-MB-435 melanoma, 40.3%. In addition, the growth in the assay on SW-620 colon is 22.5%; in the assay with MCF7 breast, 6.18% (active); with HCT-116 colon, 16.8%; in the assay with HCC-2998 colon, 41.6%; in the assay on KM12 colon, 42.9%; in the assay on MDA-MB-468 breast, 35.3%.
On to `Cn1cc(-c2cc3nc(-c4cn(C)c5ncccc45)cc(N)n3n2)c2cc(Cl)ccc21`, for which the growth is -54.7% (active) with SR leukemia; -41.4% (active) in the assay with OVCAR-8 ovarian; 0.37% (active) with OVCAR-5 ovarian; -16.5% (active) in the assay on OVCAR-4 ovarian; -67.7% (active) with SK-OV-3 ovarian; -82.7% (active) in the assay on IGROV1 ovarian. Also, the growth was -75% (active) with OVCAR-3 ovarian; -29.7% (active) in the assay on HS 578T breast; -43.6% (active) in the assay with NCI/ADR-RES ovarian; -70.9% (active) with T-47D breast; -94.6% (active) in the assay with BT-549 breast; -81.1% (active) in the assay on MDA-MB-435 melanoma. For the same molecule, the growth in the assay with SW-620 colon was -86.3% (active); in the assay on HCT-116 colon it was -94.4% (active); in the assay on HCC-2998 colon, -97.8% (active); in the assay on KM12 colon, -37.2% (active); with MDA-MB-468 breast it was -95.5% (active).
